The values below come from the supplement of paper PMC4022240.

± gives the standard deviation.

Common to all, as to assay: peptide microarray binding signal (635 nm), min-max normalized on array (fraction of array maximum); higher = stronger binding
Test [1] has as its target T1, HaloTag-ATRX ADD domain (163-292).
T1 chain: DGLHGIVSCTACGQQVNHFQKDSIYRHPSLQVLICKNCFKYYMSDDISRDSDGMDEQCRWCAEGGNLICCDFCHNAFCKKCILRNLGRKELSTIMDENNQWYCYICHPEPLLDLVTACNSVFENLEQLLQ
An outline of the steps:
(§1)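 An Axon GenePix 4000B scanned the arrays at 635 nm for signal and at 532 nm to catch misprints. Those arrays held histone 13-mer peptide–cellulose conjugates printed in triplicate on nitrocellulose with a Cy3 tracer, blocked overnight at 4°C and probed for 1 h at 4°C with biotin-labelled HaloTag reader fusions (10 nM to 1 μM) plus streptavidin-Alexa Fluor 647 or with rabbit histone antibodies (1:10,000 to 1:2,000) plus anti-rabbit Alexa 647. Each binding signal is a triplicate-spot mean intensity, scaled min-max within its library.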

The target of test [2] is HaloTag-ING2 PHD (mouse Ing2 200-280). An outline of the steps:
as §1

In test [3] the target is anti-H3K4me3 antibody ab8580. An outline of the steps:
as §1

Test [4] deals with anti-H3K9me3 antibody ab8898. Summed up: as §1
[5] abbreviates: peptide region: H3 11-23, peptide modifications: H3R17me2s H3K18ac, binder concentration: 1:2,000 dilution.
The mark [6] stands for this setting: peptide region: H3 11-23, peptide modifications: H3R17me2s H3K18ac, binder concentration: 1:10,000 dilution.
Setting [7] is: peptide region: H3 20-32, peptide modifications: H3K23me1, binder concentration: 1:2,000 dilution.
[8] abbreviates: peptide region: H3 20-32, peptide modifications: H3K23me1, binder concentration: 1:10,000 dilution.
Where [9] appears, read: peptide region: H3 20-32, peptide modifications: H3K23ac H3K27me2, binder concentration: 1:2,000 dilution.
Setting [10] is: peptide region: H3 20-32, peptide modifications: H3K23ac H3K27me2, binder concentration: 1:10,000 dilution.
[11] abbreviates: peptide region: H3 20-32, peptide modifications: H3K23me1 H3K27me2, binder concentration: 1:2,000 dilution.
[12] abbreviates: peptide region: H3 20-32, peptide modifications: H3K23me1 H3K27me2, binder concentration: 1:10,000 dilution.
[13] abbreviates: peptide region: H3 11-23, peptide modifications: H3R17me2s H3K18me2, binder concentration: 1:2,000 dilution.
The mark [14] stands for this setting: peptide region: H3 11-23, peptide modifications: H3R17me2s H3K18me2, binder concentration: 1:10,000 dilution.

B1: H3 11-23 T G G K A P Rme2s Kac Q L A T K (peptide)
chain: TGGKAPRKQLATK
For the molecule B1, the “peptide microarray binding signal” value in test [1] (peptide region: H3 11-23, peptide modifications: H3R17me2s H3K18ac, binder concentration: 50 nM) stood at 0.00658 ± 0.00084; in test [1] (peptide region: H3 11-23, peptide modifications: H3R17me2s H3K18ac, binder concentration: 500 nM) it was 0.0081 ± 0.0003; in test [2] (peptide region: H3 11-23, peptide modifications: H3R17me2s H3K18ac, binder concentration: 10 nM) it was 0.00776 ± 0.00012; in test [2] (peptide region: H3 11-23, peptide modifications: H3R17me2s H3K18ac, binder concentration: 100 nM), 0.0133 ± 0.00095; in test [3] (setting [5]), 0.00415 ± 0.00025; in test [3] (setting [6]) it was 0.00468 ± 0.00016. Moreover, the “peptide microarray binding signal” value in test [4] (setting [5]) amounted to 0.00156 ± 4.6e-05; in test [4] (setting [6]) it was 0.001441 ± 1.4e-05.

B2: H3 20-32 L A T Kme A A R K S A P A T (peptide)
chain: LATKAARKSAPAT
For the molecule B2, the “peptide microarray binding signal” value in test [1] (peptide region: H3 20-32, peptide modifications: H3K23me1, binder concentration: 50 nM) was determined as 0.0042 ± 0.00011; in test [1] (peptide region: H3 20-32, peptide modifications: H3K23me1, binder concentration: 500 nM) it was 0.00714 ± 0.00042; in test [2] (peptide region: H3 20-32, peptide modifications: H3K23me1, binder concentration: 10 nM) it was 0.0107 ± 0.00011; in test [2] (peptide region: H3 20-32, peptide modifications: H3K23me1, binder concentration: 100 nM), 0.0176 ± 0.00097; in test [3] (setting [7]), 0.00564 ± 0.0011; in test [3] (setting [8]) it was 0.0116 ± 0.0039. In addition, the figures for the “peptide microarray binding signal” value in test [4] (setting [7]) and in test [4] (setting [8]) were 0.00267 ± 0.00032 and 0.00242 ± 0.00013, respectively.

B3: H3 20-32 L A T Kac A A R Kme2 S A P A T (peptide)
chain: LATKAARKSAPAT
Take B3: the “peptide microarray binding signal” value is 0.00426 ± 0.0002 in test [1] (peptide region: H3 20-32, peptide modifications: H3K23ac H3K27me2, binder concentration: 50 nM); 0.00929 ± 0.0011 in test [1] (peptide region: H3 20-32, peptide modifications: H3K23ac H3K27me2, binder concentration: 500 nM); 0.0152 ± 0.0015 in test [2] (peptide region: H3 20-32, peptide modifications: H3K23ac H3K27me2, binder concentration: 10 nM); 0.0206 ± 0.00053 in test [2] (peptide region: H3 20-32, peptide modifications: H3K23ac H3K27me2, binder concentration: 100 nM); 0.00765 ± 0.0019 in test [3] (setting [9]); 0.00719 ± 0.00029 in test [3] (setting [10]). Further, the “peptide microarray binding signal” value in test [4] (setting [9]) worked out at 0.00344 ± 0.001; in test [4] (setting [10]), 0.00329 ± 0.00032.

B4: H3 20-32 L A T Kme A A R Kme2 S A P A T (peptide)
chain: LATKAARKSAPAT
For B4, the “peptide microarray binding signal” value in test [1] (peptide region: H3 20-32, peptide modifications: H3K23me1 H3K27me2, binder concentration: 50 nM) is 0.00395 ± 5.6e-05; in test [1] (peptide region: H3 20-32, peptide modifications: H3K23me1 H3K27me2, binder concentration: 500 nM), 0.002619 ± 2.1e-05; in test [2] (peptide region: H3 20-32, peptide modifications: H3K23me1 H3K27me2, binder concentration: 10 nM), 0.00537 ± 9.5e-05; in test [2] (peptide region: H3 20-32, peptide modifications: H3K23me1 H3K27me2, binder concentration: 100 nM), 0.00539 ± 7.3e-05; in test [3] (setting [11]), 0.00217 ± 0.00021; in test [3] (setting [12]), 0.00331 ± 4.7e-05. Also, the “peptide microarray binding signal” value turned out to be 0.0018 ± 6.4e-05 in test [4] (setting [11]) and 0.00161 ± 3.1e-05 in test [4] (setting [12]).

B5: H3 11-23 T G G K A P Rme2s Kme2 Q L A T K (peptide)
chain: TGGKAPRKQLATK
B5: the “peptide microarray binding signal” value in test [1] (peptide region: H3 11-23, peptide modifications: H3R17me2s H3K18me2, binder concentration: 50 nM) amounted to 0.00549 ± 0.0002; in test [1] (peptide region: H3 11-23, peptide modifications: H3R17me2s H3K18me2, binder concentration: 500 nM), 0.0107 ± 0.00094; in test [2] (peptide region: H3 11-23, peptide modifications: H3R17me2s H3K18me2, binder concentration: 10 nM), 0.0163 ± 0.0016; in test [2] (peptide region: H3 11-23, peptide modifications: H3R17me2s H3K18me2, binder concentration: 100 nM), 0.0188 ± 0.0013; in test [3] (setting [13]), 0.02 ± 0.0013; in test [3] (setting [14]), 0.0106 ± 0.0017. Besides, the “peptide microarray binding signal” value in test [4] (setting [13]) was 0.00296 ± 0.00028; in test [4] (setting [14]), 0.00259 ± 6.1e-05.
